Assay outcomes deposited in PubChem BioAssay by The Scripps Research Institute Molecular Screening Center.
TEAD-YAP inh: TEAD-YAP interaction inhibition; HEK-TIYL cells, TEAD-Gal4/YAP UAS-luciferase luminescence; inhibition, % at 9.12 µM; 640,000 compounds, 1.4% hits; AID 1259422; in the data active = inhibition above about 32%;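 also: 0% = median of test compound wells and 100% = reference inhibitor wells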
FBW7 activator: human FBW7 E3 ligase activation, primary screen. 650,000 compounds, 0.13% hits. normalized activity (activation), % at 26.1 µM. AlphaScreen FBW7–phospho-cyclin E peptide binding, activator screen. AID 1259310; in the data active = normalized activity above about 1.9%;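 also: purified mutant Fbw7 with reduced substrate affinity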
MITF primary: blocks human microphthalmia-associated transcription factor; O75030; AlphaScreen MITF homodimerization, bead proximity signal; inhibition, % at 2.6 µM; 650,000 compounds, 0.91% hits; AID 1259374; in the data active = inhibition above about 50%;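 also: 0% = vehicle wells with protein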
Target sequence (O75030 whole entry, looked up): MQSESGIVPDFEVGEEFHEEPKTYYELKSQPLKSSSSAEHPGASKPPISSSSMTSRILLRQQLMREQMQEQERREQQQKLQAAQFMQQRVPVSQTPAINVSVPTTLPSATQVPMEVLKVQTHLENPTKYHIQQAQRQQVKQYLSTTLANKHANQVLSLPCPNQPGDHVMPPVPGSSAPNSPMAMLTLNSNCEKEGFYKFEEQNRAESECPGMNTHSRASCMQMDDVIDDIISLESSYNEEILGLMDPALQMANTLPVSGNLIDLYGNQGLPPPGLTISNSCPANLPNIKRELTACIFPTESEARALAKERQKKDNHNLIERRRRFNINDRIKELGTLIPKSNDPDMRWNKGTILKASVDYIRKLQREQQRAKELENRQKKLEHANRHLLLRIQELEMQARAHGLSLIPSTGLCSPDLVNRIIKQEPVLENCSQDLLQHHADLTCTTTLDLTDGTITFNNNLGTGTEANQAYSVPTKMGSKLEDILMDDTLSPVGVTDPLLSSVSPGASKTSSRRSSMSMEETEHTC
GPR151 activ: activates the human receptor GPR151 | Q8TDV0 | PathHunter beta-arrestin GPR151 cells, luminescence | activation, % at 11.2 µM | 650,000 compounds, 1% hits | AID 1508602; in the data active = activation above about 4.9%;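 also: 0% = median of compound wells and 100% = cells with positive control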
* = called active by the depositor. Only some compounds are listed: those with a hit (about 3.5% of all), similar ones and a draw of the others.

SMILES	TEAD-YAP inh	FBW7 activator	MITF primary	GPR151 activ
Fc1ccc(CNc2ncnc3ccccc23)cc1	55*	0	-4	1
Cc1ccc(C)c(S(=O)(=O)Oc2ccccc2C(=O)OCC(=O)Nc2cc(C)on2)c1	39*	0	2	0
CC(=O)NC(=S)Nc1sc2c(c1C#N)CCCCC2	66*	0	1	-2
CC(=O)NC(c1ccccc1C)c1ccc2cccnc2c1O (centres undefined)	85*	-1	24	-1
NNc1nc(-c2ccc(O)c(O)c2)cs1	6	0	103*	0
COc1ccc(/C=C/C(=O)Nc2ccccc2C(=O)O)cc1OC	84*	0	1	-11
Nc1cccc(-c2nc(NCCCN3CCCC3=O)c3ncn(CCN4CCCC4=O)c3n2)c1	0	0	1	2
O=C1c2cccc3c([N+](=O)[O-])ccc(c23)C(=O)N1c1nnc(C(F)(F)F)s1	5	0	6	-1
C=CCOc1c(Cl)cc(/C=c2\sc3n(c2=O)C(c2ccc(OCC)cc2)C(C(=O)OCC)=C(C)N=3)cc1Cl (centres undefined)	-1	0	7	0
O=C(Nc1ccc(Cl)c(Cl)c1)c1nn2c(c1Br)NC(c1cccs1)CC2C(F)(F)F (centres undefined)	-11	0	1	0
Cc1ccc(NC(=S)N(Cc2ccccc2)Cc2cccs2)cc1Cl	36*	0	-5	0
CC1=C(C(=O)Nc2ccc(C)cc2C)C(c2ccccc2F)NC(=S)N1 (centres undefined)	0	1	17	1
O=C(COc1ccc(CO)cc1Br)Nc1ccccc1	55*	0	-7	-2
COC(=O)CSc1nnc2c(n1)[nH]c1c(C)cc(C)cc12	7	0	-2	2
Oc1c(Cl)cc(CN2CCOCC2)c2cccnc12	86*	-1	100*	0
c1ccc2[nH]c(CNc3nc(Nc4ccc(N5CCOCC5)cc4)nc4c3ncn4C3CCCCC3)nc2c1	-2	0	13	-1
Nc1ncc(-c2cccc(OC(F)(F)F)c2)nc1N1CCOCC1	4	0	-1	0
O=S(=O)(c1ccc(-c2csc(N/N=C/c3cccs3)n2)cc1)N1CCCC1	51*	1	7	-1
O=C(Nc1cccnc1)c1cnn2cc(Br)cnc12	-12	0	-10	3
CC(C)n1cnc2c(Nc3ccc(N4CCOCC4)cc3)nc(Nc3ccccn3)nc21	33*	0	-2	1
Cc1[nH]c2ccccc2c1SCC(=O)Nc1ccc2c(c1)OCO2	4	0	1	-1
Cc1ccccc1OCC(=O)Nc1ccccn1	42*	0	1	-6
N#Cc1cc2cc3c(cc2nc1SCC(=O)Nc1ccccc1)OCCO3	-8	0	-8	-1
Cc1ccccc1C1CC(=O)Nc2ccc3ccccc3c21 (centres undefined)	38*	0	1	-2
CCOC(=O)c1sc(NC(=O)c2cc([N+](=O)[O-])ccc2Sc2nnnn2C)cc1C	8	0	13	0
SMILES	TEAD-YAP inh	FBW7 activator	MITF primary	GPR151 activ
N#Cc1cc(-c2ccnc(Nc3ccc(-n4cnc(N5CCOCC5)n4)cc3)n2)cc(N2CCCC(O)C2)c1 (centres undefined)	17	0	1	-1
CC(C)c1ccc(CNC(=O)CSc2nnc(-c3cccc(F)c3)n2-c2ccccc2)cc1	4	0	4	0
COc1ccc(N=Cc2c(O)n(-c3ccc(OC)cc3)c(=O)c3ccccc23)cc1	13	0	7	0
Cc1[nH]c2ccc(-c3nnc(SCC(=O)Nc4cccc([N+](=O)[O-])c4)n3-c3ccccc3)cc2c1C	2	2.4*	17	1
Oc1ccc(/C=C/c2nc3ccccc3s2)cc1	73*	0	13	-10
O=C(O)c1ccccc1/C=N/Nc1nc2ccccc2s1	94*	0	5	-7
c1ccc(Nc2nc(NCc3nc4ccccc4[nH]3)c3ncn(-c4ccccc4)c3n2)cc1	34*	0	15	1
O=c1c(Oc2ccc(F)cc2)coc2c(O)c(O)ccc12	-7	0	83*	0
CCCC(=O)N1CCCC(c2nc(-c3cccc(OC)c3)no2)C1 (centres undefined)	-8	0	0	-1
O=C(Nc1cc(=O)[nH]c(=O)[nH]1)c1cc(Br)ccc1Cl	54*	0	14	-1
O=C(CCS(=O)(=O)c1ccccc1)Nc1nc(-c2ccc(Cl)s2)cs1	3	0	6	0
Cc1cc(C)cc(NC(=O)COC(=O)c2cc[n+]([O-])cc2)c1	1	0	-5	0
CC(=O)Oc1ccc(C(=O)Nc2ccc3ccccc3c2)cc1	36*	0	-17	-1
COc1cc2nc(-c3cccc(N)c3)nc(Nc3ccc(Oc4ccccc4)cc3)c2cc1OC	36*	0	3	0
N#Cc1cccc(-n2ncc3cc(Nc4ccccc4Cl)ccc32)c1	-7	2.0*	-15	-1
O=C(Nc1cc(=O)[nH]c(=O)[nH]1)c1cc(Cl)ccc1Cl	52*	0	7	1
